Molecular target: T1, GST-Co-NF-kB (Capsaspora owczarzaki, UniProt F1ARL5 200-546)
T1 sequence: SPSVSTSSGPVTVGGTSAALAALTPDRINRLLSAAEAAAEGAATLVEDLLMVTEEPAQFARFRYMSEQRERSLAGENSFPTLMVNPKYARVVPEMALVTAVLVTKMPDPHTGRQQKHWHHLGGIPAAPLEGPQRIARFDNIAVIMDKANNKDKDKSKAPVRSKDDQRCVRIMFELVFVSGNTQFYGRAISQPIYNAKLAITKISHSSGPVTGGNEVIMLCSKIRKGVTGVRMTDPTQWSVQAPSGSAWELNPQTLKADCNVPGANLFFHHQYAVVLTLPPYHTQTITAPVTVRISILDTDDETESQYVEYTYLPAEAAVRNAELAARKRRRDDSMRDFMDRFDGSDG
Assay: protein-binding microarray (PBM); PBM: ~300 nM protein, 6 mM HEPES pH 7.8, 80 mM KCl, 0.5 mM EDTA, 0.5 mM EGTA, 6% glycerol, 35 ng/ul poly-dIdC, 1% milk, 1 h, room temperature; Ap Aiptasia and Nv Nematostella (sea anemones) / Co Capsaspora / Aq Amphimedon (sponge) / Dm Drosophila / Hu human; RHD is the Rel homology domain; high values mean tight binding
Conditions: dsDNA, one strand shown

Row | Sequence | binding signal [z-score]
1 | CCGATTAACATCAGGGGGTAACCTGATGTTAATCGGGTCTTGATTCGCTTGACGCTGCTG | 5.91
2 | CCGATTAACATCAGGAGTACCCCTGATGTTAATCGGGTCTTGATTCGCTTGACGCTGCTG | 2.96
3 | CCGATTAACATCAGGGAAAATGATGATGTTAATCGGGTCTTGATTCGCTTGACGCTGCTG | 3.42
4 | CCGATTAACATCAAGCAATTCCCTGATGTTAATCGGGTCTTGATTCGCTTGACGCTGCTG | 2.25
5 | CCGATTAACATCAAATATACCCCTGATGTTAATCGGGTCTTGATTCGCTTGACGCTGCTG | 5.87
6 | CCGATTAACATCACGGGAAACCCTGATGTTAATCGGGTCTTGATTCGCTTGACGCTGCTG | 3.68
7 | CCGATTAACATCAGATTTCCCACTGATGTTAATCGGGTCTTGATTCGCTTGACGCTGCTG | 3.15
8 | CCGATTAACATCAGGGATCACCCTGATGTTAATCGGGTCTTGATTCGCTTGACGCTGCTG | 1.02
9 | CCGATTAACATCAGGGGAAGGGATGATGTTAATCGGGTCTTGATTCGCTTGACGCTGCTG | 3.96
10 | CCGATTAACATCAAACCCCCCCCTGATGTTAATCGGGTCTTGATTCGCTTGACGCTGCTG | 4.79
11 | CCGATTAACATCAACTCCCCCCATGATGTTAATCGGGTCTTGATTCGCTTGACGCTGCTG | 6.49
12 | CCGATTAACATCAGGGGGTTACATGATGTTAATCGGGTCTTGATTCGCTTGACGCTGCTG | 3.27
13 | CCGATTAACATCAGGGGACAACCTGATGTTAATCGGGTCTTGATTCGCTTGACGCTGCTG | 3.44
14 | CCGATTAACATCAAGAGTTTCCCTGATGTTAATCGGGTCTTGATTCGCTTGACGCTGCTG | 3.98

— article PMC5700166
